Experimental data published in PubChem BioAssay (NCATS).
Values joined by “and” are separate entries in the source; they are usually repeats but may differ in a detail not shown here. Equal entries are not always repeated. Results filed as inconclusive are left out. Active and inactive are the calls of the source. Unless noted, calls come from the whole dose curve; as a rule, active = well fitted curve in either direction with a large enough effect (not every such curve was filed as active); inconclusive = small, poorly fitted or top-dose-only effect, or another doubt; inactive = flat fitted curve, though single readings scatter.

Experiments:
[1] = AP1 Signaling Pathway (AID 357); details: ME-180 AP-1-bla reporter, EGF-induced, beta-lactamase ratio, 5 h; note: % is set by controls: 0 for no effect and ±100 for the full control effect
How it was run: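 AP-1-bla ME-180 cells with beta-lactamase reporter under AP-1 response element, stimulated with EC50 EGF; compounds titrated, 5 hours at 37 degrees Celsius. CCF4 read at 460/530 nm ratio; positive and negative modulators judged by AC50.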

[2] = target: Cytochrome P450 1A2 (Homo sapiens) (UniProt P05177); assay: p450-cyp1a2 (AID 410; calls by dose curve; note: potency is the fitted concentration of half-maximal effect;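 for activity change, negative = inhibition: -100% = full effect of reference inhibitor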); details: recombinant CYP1A2, luciferin-ME demethylation, luminescence; series mostly up to 57 µM
Sequence of Cytochrome P450 1A2 (Homo sapiens) (P05177 whole entry, looked up): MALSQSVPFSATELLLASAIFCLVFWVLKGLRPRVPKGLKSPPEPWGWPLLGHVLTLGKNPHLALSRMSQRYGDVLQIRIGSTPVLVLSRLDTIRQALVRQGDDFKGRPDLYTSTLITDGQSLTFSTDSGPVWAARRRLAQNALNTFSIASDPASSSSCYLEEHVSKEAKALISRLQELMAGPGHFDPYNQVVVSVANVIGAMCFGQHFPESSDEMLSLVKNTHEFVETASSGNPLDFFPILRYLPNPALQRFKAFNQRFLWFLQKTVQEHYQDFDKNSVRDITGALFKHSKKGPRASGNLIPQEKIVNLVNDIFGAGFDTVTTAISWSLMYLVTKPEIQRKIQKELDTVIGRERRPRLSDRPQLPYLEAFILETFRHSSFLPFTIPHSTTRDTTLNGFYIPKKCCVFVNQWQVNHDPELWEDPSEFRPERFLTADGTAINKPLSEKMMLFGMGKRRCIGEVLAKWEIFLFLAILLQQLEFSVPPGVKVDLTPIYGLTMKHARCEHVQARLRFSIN
How it was run: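 Human CYP1A2 (20nM) demethylated Luciferin-ME at its Km (100uM) in 100mM KPO4. After 10 min compound preincubation, NADPH regeneration ran the reaction 60 min at room temperature. Luciferin was read by luminescence, normalized to 57 uM furafylline.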

[3] = NFAT Signaling Pathway (AID 444); details: Jurkat NFAT-bla M1, carbachol, beta-lactamase ratio, 5 h;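 note: carbachol stimulus at about its EC50 of 1 µM final; % is set by controls: 0 for no effect and ±100 for the full control effect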
How it was run: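 Read-out: CCF4 FRET ratio (460 nm/530 nm) after 1 h RT dye loading, used for %activity and AC50 from titration series. Cells: Jurkat NFAT-β-lactamase/M1 line, treated with compound plus 1 uM carbachol for 5 h, 37 °C.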

[4] = Stat Signaling Pathway (AID 446); details: ME-180 (cervical carcinoma) SIE beta-lactamase reporter, IL-6 stimulated, 5 h;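 note: ME-180 cervical cancer cells given 40 pM IL-6 alongside compound; SIE-controlled beta-lactamase reporter measured as 460/530 nm FRET emission ratio; % is set by controls: 0 for no effect and ±100 for the full control effect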
How it was run: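 IL-6/STAT signaling read in ME-180 cells via an SIE beta-lactamase reporter. Stimulus was 40 pM IL-6 (its AC50) for 5 hrs, so both activation and inhibition register.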

[5] = target: Glucocorticoid receptor (Homo sapiens) (UniProt P04150); assay: GR-GFP Redistribution (AID 450;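 active = compounds whose dose series gives a full or clear partial fitted curve of increased nuclear translocation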; note: potency is the fitted concentration of half-maximal effect); details: U2OS GR-GFP nuclear translocation, laser cytometry, 2 h
Sequence of Glucocorticoid receptor (Homo sapiens) (P04150 whole entry, looked up, the tested form may be a part): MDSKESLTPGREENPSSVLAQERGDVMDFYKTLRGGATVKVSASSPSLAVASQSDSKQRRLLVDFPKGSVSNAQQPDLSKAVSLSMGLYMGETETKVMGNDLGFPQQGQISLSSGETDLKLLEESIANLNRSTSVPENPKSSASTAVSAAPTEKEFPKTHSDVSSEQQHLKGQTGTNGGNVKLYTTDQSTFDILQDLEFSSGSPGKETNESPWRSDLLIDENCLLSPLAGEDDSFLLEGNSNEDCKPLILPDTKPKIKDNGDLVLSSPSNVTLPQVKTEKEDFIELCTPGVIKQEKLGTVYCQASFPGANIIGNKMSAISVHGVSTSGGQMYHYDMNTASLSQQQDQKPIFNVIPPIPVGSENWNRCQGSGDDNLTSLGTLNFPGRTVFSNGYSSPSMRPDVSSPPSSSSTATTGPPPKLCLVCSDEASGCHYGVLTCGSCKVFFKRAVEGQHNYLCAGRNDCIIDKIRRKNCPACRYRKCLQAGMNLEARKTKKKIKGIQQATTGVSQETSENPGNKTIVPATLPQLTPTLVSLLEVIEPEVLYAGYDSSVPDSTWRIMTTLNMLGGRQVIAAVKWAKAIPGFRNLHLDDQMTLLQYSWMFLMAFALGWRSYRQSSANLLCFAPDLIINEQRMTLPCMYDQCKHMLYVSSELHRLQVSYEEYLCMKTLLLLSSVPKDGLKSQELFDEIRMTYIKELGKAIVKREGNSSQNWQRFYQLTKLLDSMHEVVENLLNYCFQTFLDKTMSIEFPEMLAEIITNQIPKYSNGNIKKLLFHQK

[6] = target: Glucocorticoid receptor (Homo sapiens) (UniProt P04150); assay: GR-EFC Redistribution (AID 451; calls by dose curve; note: potency is the fitted concentration of half-maximal effect); details: CHO-K1 GR-EFC translocation, beta-gal luminescence, 2 h
How it was run: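 Translocation of GR-ED fusion to nuclear EA restores b-gal, read by luminescence after 1 h room-temperature detection. Engineered CHO-K1 biosensor cells, 1,000/well, exposed 2 h at 37 C to titrations up to 46 uM final.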

[7] = target: Mitogen-activated protein kinase 10 (Mus musculus) (UniProt Q61831); assay: JNK3 AlphaScreen Assay (AID 530); details: JNK3 lysate, c-Jun phosphorylation; series mostly up to 57.1 µM;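 note: kinase came from lysate of stimulated human HepG2 cells; signal reports phosphorylation of biotinylated GST-cJun 1-79 at Ser73 with 10 µM ATP; % is set by controls: 0 for no effect and ±100 for the full control effect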
How it was run: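 Room-temperature AlphaScreen kinase assay; pre-activated HepG2 lysate as JNK3 source, biotin-GST-cJun(1-79) substrate, 10 uM ATP, compound 15 min preincubation.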

[8] = target: 3',5'-cyclic-AMP phosphodiesterase 4B (Homo sapiens) (UniProt Q07343); assay: qHTS Assay for Inhibitors of PDE-IV (AID 607; active = well fitted activation curve with a large enough effect in the main read-out, with a control signal flat, not every such curve was filed as active; note: % of control where 0% means no effect); details: HEK293 ACTOne CNG channel cells, membrane potential fluorescence; series mostly up to 22.9 µM
Sequence of 3',5'-cyclic-AMP phosphodiesterase 4B (Homo sapiens) (Q07343 whole entry, looked up): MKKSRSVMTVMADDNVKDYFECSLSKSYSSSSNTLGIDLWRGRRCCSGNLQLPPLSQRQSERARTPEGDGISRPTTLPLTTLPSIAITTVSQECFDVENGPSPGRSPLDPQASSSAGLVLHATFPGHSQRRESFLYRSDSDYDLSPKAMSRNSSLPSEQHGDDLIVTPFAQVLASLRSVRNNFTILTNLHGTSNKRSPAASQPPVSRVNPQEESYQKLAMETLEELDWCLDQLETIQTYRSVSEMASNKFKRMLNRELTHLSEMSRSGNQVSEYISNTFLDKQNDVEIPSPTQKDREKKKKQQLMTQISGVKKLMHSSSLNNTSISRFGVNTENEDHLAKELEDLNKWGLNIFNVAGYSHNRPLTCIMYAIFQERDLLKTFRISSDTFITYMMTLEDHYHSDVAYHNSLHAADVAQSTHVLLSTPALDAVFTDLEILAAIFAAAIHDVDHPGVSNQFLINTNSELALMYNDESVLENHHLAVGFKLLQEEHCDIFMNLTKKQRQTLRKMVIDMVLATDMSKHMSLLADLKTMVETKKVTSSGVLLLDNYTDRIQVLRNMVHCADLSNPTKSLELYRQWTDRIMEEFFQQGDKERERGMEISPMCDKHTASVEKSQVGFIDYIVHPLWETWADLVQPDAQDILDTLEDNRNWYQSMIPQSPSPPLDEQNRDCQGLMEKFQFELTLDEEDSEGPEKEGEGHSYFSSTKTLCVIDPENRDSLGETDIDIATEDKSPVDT
How it was run: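 Live HEK293 cells with a modified cyclic nucleotide-gated (CNG) channel report intracellular cAMP via membrane-potential dye fluorescence (ex 535/em 590 nm). Endogenous PDE-IV was targeted. Compounds were tested at up to 22.9 uM final; RO 20-1724 100 uM served as control.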

[9] = target: Guanine nucleotide-binding protein G(i) subunit alpha-1 (Homo sapiens) (UniProt P63096); assay: qHTS Assay for Inhibitors of RGS12 GoLoco Motif Activity (Green Fluorophore) (AID 879; active = well fitted curve in the direction sought with a large enough effect; an effect the other way counts as inactive or inconclusive;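 note: 0% = labeled peptide with Gαi1 and full inhibition = labeled peptide alone without protein; negative values mean loss of peptide binding seen as reduced polarization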); details: Galphai1/FITC-RGS12 GoLoco peptide, fluorescence polarization; series mostly up to 57.1 µM
Sequence of Guanine nucleotide-binding protein G(i) subunit alpha-1 (Homo sapiens) (P63096 whole entry, looked up): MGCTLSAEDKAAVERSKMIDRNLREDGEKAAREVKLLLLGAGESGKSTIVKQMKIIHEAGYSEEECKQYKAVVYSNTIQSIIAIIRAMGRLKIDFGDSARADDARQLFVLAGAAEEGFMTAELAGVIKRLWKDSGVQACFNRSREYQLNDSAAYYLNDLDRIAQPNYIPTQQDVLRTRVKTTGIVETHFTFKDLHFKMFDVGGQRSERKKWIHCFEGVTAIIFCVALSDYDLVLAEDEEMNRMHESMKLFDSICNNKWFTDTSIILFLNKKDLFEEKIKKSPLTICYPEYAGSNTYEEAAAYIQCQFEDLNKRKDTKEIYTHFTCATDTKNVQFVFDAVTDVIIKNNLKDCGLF
How it was run: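 Fluorescence polarization assay: 50 nM Gαi1 with 10 nM FITC-labeled RGS12 GoLoco peptide in 10 mM Tris pH 7.5, 150 mM NaCl, 0.1 mM GDP, 0.05% NP40, 10 min at room temperature with compound.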

[10] = qHTS Assay for Identification of Small Molecule Agonists for Thrombopoietin (TPO) Signaling Pathway (AID 917; active = well fitted curve in the direction sought with a large enough effect; an effect the other way counts as inactive or inconclusive; note: % is set by controls: 0 for no effect and ±100 for the full control effect); details: TPO signaling pathway reporter cells, agonist qHTS, stimulated with TPO at its EC50; series mostly up to 38.5 µM
How it was run: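 Murine Ba/F3 cells stably expressing human TPO receptor and a Glycoprotein IIb promoter–luciferase reporter were IL-3-starved overnight, then treated with compounds plus TPO (26 pM final, its EC50) for 24 hrs at 37 C; luminescence was read.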

[11] = target: Pyruvate kinase (Leishmania mexicana) (UniProt Q27686); assay: qHTS Validation Assay for Inhibitors of Leishmania Mexicana Pyruvate Kinase (AID 945; active = well fitted curve in the direction sought with a large enough effect; an effect the other way counts as inactive or inconclusive;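 note: 0% = DMSO only neutral control wells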); details: purified L. mexicana pyruvate kinase, enzyme activity, E451W mutant enzyme; series mostly up to 57.5 µM
Sequence of Pyruvate kinase (Leishmania mexicana) (Q27686 2-499 E452W): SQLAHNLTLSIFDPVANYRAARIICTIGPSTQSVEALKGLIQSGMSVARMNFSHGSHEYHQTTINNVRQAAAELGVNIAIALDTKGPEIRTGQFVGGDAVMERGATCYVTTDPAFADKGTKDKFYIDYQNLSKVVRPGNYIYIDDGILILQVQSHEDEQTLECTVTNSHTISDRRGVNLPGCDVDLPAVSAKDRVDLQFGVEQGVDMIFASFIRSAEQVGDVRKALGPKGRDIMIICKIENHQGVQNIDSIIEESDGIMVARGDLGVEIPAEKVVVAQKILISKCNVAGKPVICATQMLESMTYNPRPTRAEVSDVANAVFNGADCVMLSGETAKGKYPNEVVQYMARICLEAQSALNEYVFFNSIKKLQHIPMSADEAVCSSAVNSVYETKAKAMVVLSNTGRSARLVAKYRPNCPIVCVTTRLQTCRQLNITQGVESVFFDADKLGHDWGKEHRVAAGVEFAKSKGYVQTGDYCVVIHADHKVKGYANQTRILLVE
How it was run: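 Purified LmPYK (E451W mutant, 0.2 nM) was incubated 1 h at room temperature with 0.5 mM PEP and 0.1 mM ADP in 50 mM imidazole pH 7.2, 50 mM KCl, 7 mM MgCl2; ATP formed was read by PKLight luminescence, normalized to DMSO wells.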

[12] = target: Pyruvate kinase PKM (Homo sapiens) (UniProt P14618); assay: qHTS Assay for Activators of Human Muscle Pyruvate Kinase (AID 954; active = well fitted curve in the direction sought with a large enough effect, not every such curve was filed as active;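 note: 0% = uninhibited enzyme and -100% = no enzyme or full thiadiazolimine inhibition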); details: purified human muscle pyruvate kinase, luciferase-coupled luminescence, 1 h; series mostly up to 57.5 µM
Sequence of Pyruvate kinase PKM (Homo sapiens) (P14618 whole entry, looked up): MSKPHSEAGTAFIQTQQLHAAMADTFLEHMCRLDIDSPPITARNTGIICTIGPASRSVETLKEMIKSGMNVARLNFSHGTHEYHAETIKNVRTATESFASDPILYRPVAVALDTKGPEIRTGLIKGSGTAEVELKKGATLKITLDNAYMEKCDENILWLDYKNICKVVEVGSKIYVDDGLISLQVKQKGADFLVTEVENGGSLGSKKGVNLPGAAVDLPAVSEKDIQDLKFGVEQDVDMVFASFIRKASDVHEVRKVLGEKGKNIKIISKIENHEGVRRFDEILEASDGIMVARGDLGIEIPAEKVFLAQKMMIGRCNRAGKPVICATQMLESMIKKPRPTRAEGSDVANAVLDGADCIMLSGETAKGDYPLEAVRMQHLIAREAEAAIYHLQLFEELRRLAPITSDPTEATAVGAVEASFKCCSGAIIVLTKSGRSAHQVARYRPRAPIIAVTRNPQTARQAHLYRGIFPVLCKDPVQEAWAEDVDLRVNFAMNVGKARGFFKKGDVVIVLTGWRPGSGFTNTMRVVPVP
How it was run: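 Enzyme was run at intermediate activity so both inhibitors and activators could be detected. ATP formed from ADP and PEP by 0.1 nM human PKM2 during a 1 h room-temperature incubation was quantified by coupled luciferase luminescence.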

[13] = target: Alpha-galactosidase A (Homo sapiens) (UniProt P06280); assay: Counterscreen for Glucocerebrosidase Inhibitors: qHTS Assay for Human alpha-Galactosidase at pH 4.5 (AID 992; active = well fitted curve in the direction sought with a large enough effect; an effect the other way counts as inactive or inconclusive; note: 0% is about no effect); details: purified enzyme, fluorogenic substrate; series mostly up to 76.9 µM
Sequence of Alpha-galactosidase A (Homo sapiens) (P06280 whole entry, looked up): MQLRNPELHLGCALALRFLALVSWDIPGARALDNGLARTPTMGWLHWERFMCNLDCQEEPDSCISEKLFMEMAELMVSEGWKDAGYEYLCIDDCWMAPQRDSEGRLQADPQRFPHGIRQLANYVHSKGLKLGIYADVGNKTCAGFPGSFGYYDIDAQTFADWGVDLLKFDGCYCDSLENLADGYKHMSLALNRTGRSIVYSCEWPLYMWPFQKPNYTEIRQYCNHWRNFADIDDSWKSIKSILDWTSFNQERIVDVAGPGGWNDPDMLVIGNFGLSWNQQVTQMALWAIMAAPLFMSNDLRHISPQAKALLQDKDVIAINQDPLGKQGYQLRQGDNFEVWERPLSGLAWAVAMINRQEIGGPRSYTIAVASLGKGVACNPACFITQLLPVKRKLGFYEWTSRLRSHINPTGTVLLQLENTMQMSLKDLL
How it was run: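 Read-out is 4-methylumbelliferone fluorescence (365 nm excitation, 440 nm emission) after a pH 10 NaOH/glycine stop. Reactions held 2 nM enzyme and 80 uM substrate at pH 4.5 for 20 min at room temperature.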

[14] = target: alpha-glucosidase (Oryza sativa, rice) (UniProt Q653V4); assay: Counterscreen for Glucocerebrosidase Inhibitors: qHTS Assay for Rice alpha-Glucosidase at pH 5.0 (AID 997; active = well fitted curve in the direction sought with a large enough effect; an effect the other way counts as inactive or inconclusive;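 note: 0% = full activity with enzyme and -100% = basal without enzyme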); details: rice alpha-glucosidase enzyme activity; series mostly up to 76.9 µM
How it was run: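 Rice alpha-glucosidase (4 nM final) with 400 uM 4-methylumbelliferyl-alpha-D-glucopyranoside in citrate buffer pH 5.0, 20 min at room temperature, stopped at pH 10; fluorescence 365/440 nm, compounds 0.7 nM–77 uM, AC50 from Hill fits.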

[15] = qHTS Assay for Lipid Storage Modulators (AID 1519; calls by dose curve); details: Drosophila S3 cells, BODIPY lipid droplet/cell ratio, laser cytometry, cells loaded with oleic acid; for activity change, negative = inhibition: at 25.7 µM (top of the series)
How it was run: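 Cells seeded at 5,000 per well were treated with compounds over a concentration series and loaded with oleic acid (400 uM, as added). Lipid droplet fluorescence (488 nm excitation, 500-530 nm channel) was read by laser-scanning cytometry and normalized to 20 uM Triacsin C.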

[16] = target: Ubiquitin carboxyl-terminal hydrolase 1 (Homo sapiens) (UniProt O94782); assay: Inhibitors of USP1/UAF1: Pilot qHTS (AID 504865; active = well fitted curve in the direction sought with a large enough effect; an effect the other way counts as inactive or inconclusive;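 note: rhodamine fluorescence freed from ubiquitin-rhodamine substrate followed over time; top concentration of the series differs between compounds; % is set by controls: 0 for no effect and ±100 for the full control effect; nearly all actives have a fitted effect of over 35% in size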); details: purified USP1/UAF1, Ub-rhodamine cleavage fluorescence; series mostly up to 54.9 µM
Sequence of Ubiquitin carboxyl-terminal hydrolase 1 (Homo sapiens) (O94782 whole entry, looked up): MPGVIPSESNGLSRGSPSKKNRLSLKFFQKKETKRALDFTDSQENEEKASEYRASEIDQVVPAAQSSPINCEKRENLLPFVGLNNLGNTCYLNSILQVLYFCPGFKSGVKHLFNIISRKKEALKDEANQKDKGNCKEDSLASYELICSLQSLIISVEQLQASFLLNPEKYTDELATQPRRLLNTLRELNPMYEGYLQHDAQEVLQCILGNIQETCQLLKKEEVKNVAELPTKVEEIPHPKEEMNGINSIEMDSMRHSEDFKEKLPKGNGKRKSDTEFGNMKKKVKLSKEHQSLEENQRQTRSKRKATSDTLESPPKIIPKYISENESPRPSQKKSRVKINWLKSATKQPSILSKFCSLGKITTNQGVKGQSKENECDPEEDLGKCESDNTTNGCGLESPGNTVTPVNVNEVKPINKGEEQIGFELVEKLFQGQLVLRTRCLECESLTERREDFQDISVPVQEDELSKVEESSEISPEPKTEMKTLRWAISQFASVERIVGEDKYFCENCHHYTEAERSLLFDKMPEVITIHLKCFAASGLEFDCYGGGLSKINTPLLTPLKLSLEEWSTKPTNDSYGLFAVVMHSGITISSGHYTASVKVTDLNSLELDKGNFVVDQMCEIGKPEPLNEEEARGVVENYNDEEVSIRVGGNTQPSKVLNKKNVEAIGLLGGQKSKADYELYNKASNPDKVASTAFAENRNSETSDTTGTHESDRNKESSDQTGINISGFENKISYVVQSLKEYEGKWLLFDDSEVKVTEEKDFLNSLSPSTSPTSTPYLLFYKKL
How it was run: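 USP1/UAF1 complex (1nM) preincubated with compound 15 min at room temperature, then Ub-Rho substrate (150nM final) added. Fluorescence read kinetically at 480/540 nm, 6 reads every 60 seconds. Buffer: 50mM HEPES pH 7.8, 0.5mM EDTA, 0.1 mg/ml BSA, 1mM TCEP, 0.01% Tween-20.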

[17] = qHTS profiling for inhibitors of Plasmodium falciparum proliferation (AID 504749; active = well fitted curve in the direction sought with a large enough effect; an effect the other way counts as inactive or inconclusive;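 note: 0% = DMSO vehicle and full inhibition = artemisinin control; nearly all actives have a fitted effect of over 60% in size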); details: P. falciparum in erythrocytes, SYBR Green DNA, 72 h, at 28.7 µM (top of the series)
How it was run: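 Three-day growth assay of blood-stage parasites in erythrocytes (0.3% parasitemia, 2.5% hematocrit) at 37 C, 5% CO2, quantified by SYBR Green DNA staining after overnight detergent lysis.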

[18] = target: Cytochrome P450 3A4 (Homo sapiens) (UniProt P08684); assay: qHTS Assay for Activators of Cytochrome P450 3A4 (AID 885; active = well fitted curve in the direction sought with a large enough effect; an effect the other way counts as inactive or inconclusive; note: nearly all actives have a fitted effect of over 65% in size); details: recombinant CYP3A4, Luciferin-PPXE luminescence, 60 min; series mostly up to 57.1 µM
How it was run: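 Quantitative HTS format: compounds preincubated with 20nM human CYP3A4 and Luciferin-PPXE substrate at KM, reaction started by NADPH regeneration, stopped after 60 min, luciferase luminescence read 20 min later.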

[19] = target: Cytochrome P450 2D6 (Homo sapiens) (UniProt P10635); assay: qHTS Assay for Inhibitors and Substrates of Cytochrome P450 2D6 (AID 891; active = well fitted curve in the direction sought with a large enough effect; an effect the other way counts as inactive or inconclusive; note: potency is the fitted concentration of half-maximal effect; nearly all actives have a fitted effect of over 60% in size); details: recombinant CYP2D6, luciferin-ME EGE luminescence; series mostly up to 57.1 µM
How it was run: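 Human CYP2D6 (5 nM) with 30 uM Luciferin-ME EGE (at Km) in 100 mM KPO4, compound preincubated 10 min, then NADPH regeneration system for 60 min at room temperature. Luciferin read by luminescence; normalized to 1.43 uM quinidine.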

[20] = measured here: cell count channel max response
[21] = measured here: lipid channel max response

Compound: C[C@@H](C[N+](C)(C)C)OC(N)=O
- activity change, negative = inhibition ([1]; at 17.2 µM (top of the series)): 2.54% (inactive)
- activity change, negative = inhibition ([1]; at 38 µM (top of the series)): 13.3% (inactive)
- Potency [2]: inactive
- activity change, negative = inhibition ([3]; at 17.2 µM (top of the series)): 9.21% (inactive)
- activity change, negative = inhibition ([3]; at 38 µM (top of the series)): 17.1% (inactive)
- activity, negative = inhibition ([4]; at 7.69 µM (top of the series) unless noted): -3.42% [at 17.2 µM] (inactive)
- Potency [5]: > 46 µM (inactive) and > 20.6 µM (inactive)
- Potency [6]: > 46 µM (inactive) and > 20.6 µM (inactive)
- Potency [7]: inactive
- Potency [8]: inactive
- Potency [9]: inactive
- outcome [10]: inactive
- outcome [11]: inactive
- outcome [12]: inactive
- outcome [13]: inactive
- outcome [14]: inactive
- activity change, negative = inhibition [15]: -1.39% (inactive)
- max response [15, 20]: -0.356%
- max response [15, 21]: -3.27%
- Potency [16]: inactive

Compound: N[C@@H](CO)C(=O)NNCc1ccc(O)c(O)c1O
- activity change, negative = inhibition ([1]; at 17.2 µM (top of the series)): 2.07% (inactive)
- activity change, negative = inhibition ([1]; at 38 µM (top of the series)): 14.8% (inactive)
- Potency [2]: inactive
- activity change, negative = inhibition ([3]; at 17.2 µM (top of the series)): -8.03% (inactive)
- activity change, negative = inhibition ([3]; at 38 µM (top of the series)): -7.62% (inactive)
- activity, negative = inhibition ([4]; at 17.2 µM (top of the series)): -0.902% (inactive)
- activity, negative = inhibition ([4]; at 38 µM (top of the series)): 4.31% (inactive)
- Potency [8]: inactive
- outcome [11]: inactive
- outcome [12]: inactive
- outcome [13]: inactive
- outcome [14]: inactive
- activity change, negative = inhibition [15]: -1.23% (inactive)
- max response [15, 20]: -4.75%
- max response [15, 21]: -6.43%
- Potency [16]: inactive
- activity, negative = inhibition ([17]; parasite line A): 21.9% (inactive)
- activity, negative = inhibition ([17]; parasite line B): 19.7% (inactive)

Compound: CN1Cc2c(N)cccc2[C@H](c2ccccc2)C1
- activity change, negative = inhibition ([1]; at 17.2 µM (top of the series)): -6.53% (inactive)
- activity change, negative = inhibition ([1]; at 38 µM (top of the series)): -7.55% (inactive)
- Potency [2]: 31.6 µM (active) and 6.31 µM (active)
- activity change, negative = inhibition ([3]; at 17.2 µM (top of the series)): -6.69% (inactive)
- activity change, negative = inhibition ([3]; at 38 µM (top of the series)): -5.66% (inactive)
- Potency [5]: > 46 µM (inactive) and > 20.6 µM (inactive)
- Potency [6]: > 46 µM (inactive) and > 20.6 µM (inactive)
- Potency [7]: inactive
- Potency [8]: inactive
- Potency [18]: inactive
- Potency [19]: 6.31 µM (active)
- outcome [10]: inactive
- outcome [11]: inactive
- outcome [12]: inactive
- outcome [13]: inactive
- outcome [14]: inactive
- activity change, negative = inhibition [15]: 1.09% (inactive)
- max response [15, 20]: -0.662%
- max response [15, 21]: 0.613%
- Potency [16]: inactive

Compound: CN(C)[C@@H]1C(=O)C(C(N)=O)=C(O)[C@]2(O)C(=O)C3=C(O)c4c(O)ccc(Cl)c4[C@H](O)[C@H]3C[C@@H]12
- activity change, negative = inhibition ([1]; at 17.2 µM (top of the series)): -2.16% (inactive)
- activity change, negative = inhibition ([1]; at 38 µM (top of the series)): -12.4% (inactive)
- Potency [2]: inactive
- activity change, negative = inhibition ([3]; at 17.2 µM (top of the series)): -15.3% (inactive)
- activity change, negative = inhibition ([3]; at 38 µM (top of the series)): -6.38% (inactive)
- activity, negative = inhibition ([4]; at 17.2 µM (top of the series)): -1.53% (inactive)
- activity, negative = inhibition ([4]; at 38 µM (top of the series)): 3.61% (inactive)
- Potency [5]: > 46 µM (inactive) and > 20.6 µM (inactive)
- Potency [6]: > 46 µM (inactive) and > 20.6 µM (inactive)
- Potency [7]: inactive
- Potency [8]: inactive
- Potency [9]: inactive
- outcome [10]: inactive
- outcome [11]: inactive
- outcome [12]: inactive
- outcome [13]: inactive
- outcome [14]: inactive
- activity change, negative = inhibition [15]: 2.69% (inactive)
- max response [15, 20]: 4.73%
- max response [15, 21]: 8.96%
- Potency [16]: inactive
- activity, negative = inhibition ([17]; parasite line A): -26.7% (inactive)
